The list is not random: actives were taken first. Their share in the collection is about 1.3%.
GC-B act: GC-B (human) receptor activation; AID 1920062; actives 0.11% (n = 370,000); HEK293-GC-B cells, CNP EC30, cGMP TR-FRET; 0% at EC30 CNP, 100% saturating CNP; P20594; activation, % at 10 µM;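 active means activation at 10 µM reaching about 35% in either raw or pattern-adjusted values, limit read from the data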
KLK7 zymogen act: activators of human kallikrein-7 zymogen. P49862. actives 0.9% (n = 370,000). AID 652039. activation, % at 7 µM. purified proKLK7, EDANS-DABCYL substrate fluorescence; 100% is mature enzyme control, 0% vehicle;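 active means activation above the mean of all tested compounds plus 3 SD, computed per campaign excluding outliers beyond control limits, cut at about 13% in these data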
GC-A act: GC-A (human) enzyme activation; P16066; HEK293 GC-A cells, cGMP TR-FRET, EC30 ANP; 0% at EC30 ANP, 100% saturating ANP; activation, % at 10 µM; actives 0.14% (n = 370,000); in the data active means activation above about 40%
HIF act: HIF pathway transcriptional activation; activation, % at 7.5 µM (by protocol); actives 0.32% (n = 300,000); U2OS HRE-luciferase reporter, luminescence; normalized: DMSO 0%, desferrioxamine 100%;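 active means mean activation of at least 10% of the iron chelator positive control signal, with at least half of replicates also reaching 10%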
Hits are given with their value; n = inactive; x = not tested or not shown; + = active, no number.

SMILES	GC-B act	KLK7 zymogen act	GC-A act	HIF act
O=C1NC(Cc2ccc(O)cc2)c2nc3ccc(F)cc3c(=O)n2-c2cc3ccccc3cc21 (stereo not given)	65.1	n	n	x
COc1ccc(-c2noc(C3CCCN(C(=O)Nc4cccc(C)c4)C3)n2)cc1 (stereo not given)	n	n	n	x
C/C(=N\Nc1ccc2nncn2n1)c1ccccn1	n	n	n	129
C/C(C=Nn1c(-c2ccc(F)cc2)n[nH]c1=S)=C/c1ccco1	n	n	n	x
O=C(OCCN1C(=O)c2cccc3c(N4CCOCC4)ccc(c23)C1=O)c1ccc(Cl)cc1	n	n	n	12
C=CCn1c(=O)c2c(C)c(C)sc2n2c(Nc3ccc(OC)cc3)nnc12	38.5	n	n	n
COCc1c(C(=O)N/N=C(\C)c2ccc(Cl)s2)nnn1-c1nonc1N	n	n	n	29
O=C1c2ccccc2NC2(CCCC2)N1O	n	n	n	n
Cc1cc(C)c(C(=O)N2CCCC(N3CCN(c4cccc(C(F)(F)F)c4)CC3)C2)o1 (stereo not given)	n	n	n	134.8
CC(C)(C)C(=O)NC1CCCCN(Cc2cccc(C(F)(F)F)c2)C1=O (stereo not given)	n	n	n	x
CCCC1CCC2(CCCN2CCOC(=S)Nc2ccccc2OC)CC1 (stereo not given)	n	x	n	x
Cc1cc2[nH]c(=O)c(=O)[nH]c2cc1S(=O)(=O)NC1CCCCC1C (stereo not given)	x	x	x	n
COCC#Cc1ccc(CC[C@H]2O[C@H]3CC[C@@H](CO)O[C@H]3C[C@H]2n2cc(C(C)(C)O)nn2)cc1	n	n	n	x
CCN(CC)CCN1C(=O)C(=O)/C(=C(/O)c2ccncc2)C1c1ccccc1F (stereo not given)	n	n	n	x
COC(=O)c1nn(-c2ccccc2)c(Sc2ccccc2)c1/C=N/O	n	n	n	n
Cc1cc(C)cc(NC(=O)CSc2ccc(-c3ccccn3)nn2)c1	n	n	n	10
CC(=O)Nc1nc(NC(=O)/C=C/c2ccccc2)n(-c2ccccc2)n1	n	n	n	10
O=C1OCCC1Sc1nc(-c2ccccc2)cs1 (stereo not given)	n	n	72	n
COc1ccc(CCNC(=O)c2cc(-c3cccs3)on2)cc1OC	n	x	n	16
Cc1onc(-c2ccccc2)c1C(=O)Nc1ccc(S(=O)(=O)N2CCCC2)cc1	n	n	n	87
COc1cc2c(cc1OC)-c1cc(Nc3ccc(N(C)C)cc3)nc(=O)n1CC2	n	n	n	n
O=C(COC(=O)c1ccccc1Nc1ccccc1)NCc1ccccc1Cl	n	n	n	683.2
C=CCN1[C@@H](CC(C)C)COc2cccc(N3CCCC3)c2S1(=O)=O	n	n	n	x
CCN1CCN(c2cc(C)c3cc(NC(=O)c4ccc(OC)c(OC)c4)ccc3n2)CC1	46.8	n	n	n
N/C(=N\OC(=O)Cc1cccs1)c1ccccc1	n	n	n	+
SMILES	GC-B act	KLK7 zymogen act	GC-A act	HIF act
COC(=O)[C@]12C[C@H](CC(=O)NCc3cccc4ccccc34)C(=O)N(Cc3cccc4ccccc34)C1=C[C@H](C(C)(C)C)O[C@@H]2C	n	n	n	x
CCCCOc1ccc(C(=O)NCC(=O)OC2CCOC2=O)cc1 (stereo not given)	n	n	57.2	305.5
O=C(Nc1ccc(F)cc1)OCc1cn(Cc2cc(F)cc(F)c2)nn1	n	n	n	x
O=C(NCCc1c[nH]c2ccccc12)OCc1cn(Cc2cc(F)ccc2F)nn1	n	n	n	x
Cn1c(SCC2CCC2)nnc1-c1ccco1	n	n	n	x
O=C1CCS/C(=N\N=C\c2ccc(Cl)cc2Cl)N1	n	n	56	n
C=CCN1[C@@H](C)COc2cccc(F)c2S1(=O)=O	n	n	n	x
Cc1ccc(F)c(Cn2cnc3c(cnn3C(C)(C)C)c2=O)c1Cl	38	n	n	x
COc1cccc(-c2cc(C(=O)Nc3ccccc3)c3ccccc3n2)c1	n	n	n	n
CC(C)(C)c1ccc(OCC(=O)Nc2ccncc2)c(Br)c1	n	n	n	n
Cc1c(C)c2c(OCC(=O)N3CCC(C(N)=O)CC3)cc3c(c2oc1=O)CCC(C)(C)O3	n	32	n	n
CC(C)[C@H]1Cn2nncc2Cn2c3ccccc3c(=O)n21	n	n	n	x
CCCc1nn(C)c2c(=O)[nH]c(-c3cc(S(=O)(=O)N(CCO)CCO)ccc3OCC)nc12	56	n	50	n
C=CCNC(=S)N/N=C/c1cn(-c2ccccc2)nc1-c1ccc(OC)cc1	42	n	n	n
CCOC(=O)C1CCN(C(=O)c2ccc3c(=O)n4nc(Nc5ccccc5)sc4nc3c2)CC1	40.3	n	n	x
CC(NC(=O)C12CC3CC(CC(O)(C3)C1)C2)c1ccc(Cl)cc1Cl (stereo not given)	n	n	n	16.0
CC(=O)NC(c1ccco1)c1ccc2cccnc2c1O (stereo not given)	x	x	x	n
CSc1ncccc1C(=O)NC(C)CCc1ccccc1 (stereo not given)	n	n	n	n
COc1ccc(/C(N)=N/OC(=O)c2cccs2)cc1	n	n	n	n
COc1ccc(C(NC(=O)C(C)C)c2ccc3cccnc3c2O)cc1 (stereo not given)	n	n	n	121
COc1ccccc1Nc1nn2c(=O)c3ccc(C(=O)N4CCC(C)CC4)cc3nc2s1	n	n	n	x
Cc1ccccc1CN1CCCCC(NC(=O)c2ccc(F)cc2F)C1=O (stereo not given)	n	n	n	x
CCC(=O)Nc1cc(C(=O)OCC(=O)c2ccc(Cl)cc2Cl)ccc1C	n	n	57	n
CCC(=O)NC(c1ccc(Cl)cc1Cl)c1ccc2cccnc2c1O (stereo not given)	n	n	n	102
COC(=O)[C@]12C[C@H](CC(=O)NCC3CCCCC3)C(=O)N(CCC3=CCCCC3)C1=C[C@H](C(C)C)O[C@@H]2C1CC1	n	n	n	x
SMILES	GC-B act	KLK7 zymogen act	GC-A act	HIF act
O=C(NC(c1ccccc1)c1ccccc1)C1CCCO1 (stereo not given)	n	n	n	131
COC(=O)[C@]12C[C@H](CC(=O)NCc3cccc4ccccc34)C(=O)N(Cc3ccc(Cl)cc3Cl)C1=C[C@H](C(C)(C)C)O[C@@H]2C	n	n	n	x
CN(C)CCNC(=O)c1ccc(COc2ccc(Cl)cc2Cl)cc1	n	n	47.1	n
CN(C)CC(=O)N[C@@H]1C[C@@H]2O[C@@H](CO)CC[C@@H]2O[C@@H]1CCc1ccc(C2=CCCCC2)cc1	n	n	n	x
Cc1c(-n2cc(C(=O)O)c(=O)c3cc(F)c(N4CCCC4)c(F)c32)c(=O)n(-c2ccccc2)n1C	n	n	n	n
CCOc1ccccc1NC(=O)CSc1nnc(SCc2ccccc2)s1	n	n	n	x
Cc1cnc(NC(=O)CSc2nnc(COc3ccccc3)o2)s1	n	n	n	n
CCOC(=O)CSc1nnc(-c2ccccc2)o1	n	n	n	n
NC1=NC(=O)/C(=C\c2ccc(-c3ccc(Cl)cc3)o2)S1	38	n	n	n
CCOC(=O)CNCCC(=O)c1ccc(Br)cc1	n	n	49	n
CCOc1ccc(N=Cc2ccc([N+](=O)[O-])cc2)c(O)c1	n	18.0	n	x
C=CCOC(=O)C1=C(C)NC(=S)NC1/C=C/c1ccccc1 (stereo not given)	n	n	42.9	n
